Measured values reported in PubChem BioAssay (NCI).
This is part of a sample that, as a whole, favours compounds with a hit. Of some 83,000 tested, about 20% had one in any assay.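 In brief: 96-well plates, 48 h treatment, single concentration, percent growth endpoint.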 Active and inactive are the calls of the source.

system: OVCAR-4 ovarian; assay: NCI-60 one-dose screen, 48 h (100 = growth as untreated, 0 = no growth, -100 = all killed); details: 10 µM unless noted
Description: Growth inhibition of the OVCAR-4 human tumor cell line is measured as a screen for anti-cancer activity. Cells are grown in 96 well plates and exposed to the test compound for 48 hours. Compounds are tested at a single concentration, which is 10^-5 M for most compounds. The reported endpoint is percent growth (GI% or GIPRCNT), where numbers from 0 - 100% represent growth inhibition, and numbers from -100% - 0 represent cell death. For example, a value of 40 represents 60% growth inhibition. A value of 0 means no net growth occurred over the course of the experiment. A value of -40 indicates 40% of cells at the beginning of the experiment died by the end of the experiment. A value of -100 means all cells are dead at the end of the experiment.
NCI-60 Human Tumor Cell Lines Screen was performed using the standard one-dose NCI protocol, which is described in more detail at https://dtp.cancer.gov/discovery_development/nci-60/default.htm.
Compounds with GIPRCNT values below 10 were considered active. Activity score was based on GIPRCNT using the following formula: […]
Score is 0 for GIPRCNT values of 100 or above, 50 for GIPRCNT values of 0, and 100 for GIPRCNT values of -100.

| SMILES | growth |
| --- | --- |
| CCCOC(=O)c1ccc2c(c1)[N+](=O)C(C(=O)c1ccccc1)=C(C(F)(F)F)[N+]2=O | -73.1% (active) |
| CCCCCCCCCCCCSC1=CC(=O)C=CC1=O | 57.1% (inactive) |
| CCN(CC)c1ccc2c(c1)OS(=O)(=O)N=C2 | 97.9% (inactive) |
| O=C1CC(c2ccsc2)c2snc(-c3ccc(Cl)cc3)c2N1 (stereo not given) | 37.5% (inactive) |
| O=C(O)c1ccccc1Oc1cc(-c2ccco2)nc(OCCBr)n1 | 98.5% (inactive) |
| CCCN(CCC)c1ccc(/C=C/c2ccc3cc(OCC)ccc3n2)cc1 | 80.8% (inactive) |
| O=C1C(OCCOc2ccccc2)=C(OCCOc2ccccc2)C(=O)c2ccccc21 | 44.8% (inactive) |
| CN1CCN(CCCn2c3c(sc4ncccc43)c(=O)n3nnc(-c4ccccc4)c23)CC1 | -61.4% (active) |
| Cc1cc(=O)oc2c1ccc1oc(C(=O)c3ccccc3)c(C)c12 | 66.8% (inactive) |
| Cc1ccc2c(c1)c(Sc1ccc(C(=O)NO)cc1)c1n2CN(C)CC1 | -1.78% (active) |
| COc1ccc(/C=C/C(=O)N2CCC(O)CC2)cc1OC1CCCC1 | 101% (inactive) |
| Cc1ccc(N=c2nc3sc4c(C)ccc(C)c4n3c(N)c2C#N)cc1 | 88.9% (inactive) |
| Cc1c(C)n(CC(O)CNC2CCCCC2C)c2ccccc12 (stereo not given) | -26.2% (active) |
| CCOC(=O)C(CC(c1ccccc1)N1CCCCC1)[N+](=O)[O-] (stereo not given) | 96.5% (inactive) |
| O=C1C(Br)=C(c2ccccc2)C(=O)C(Br)=C1c1ccccc1 | 90% (inactive) |
| COc1cc2nc(N3CCC[C@H](NC4=CC(=O)c5ccccc5C4=O)C3)nc(N)c2cc1OC | -88% (active) |
| Cn1c(=O)c2c(-c3ccccc3F)n(-c3ccc4c(c3)OCO4)cc2n(C)c1=O | 104% (inactive) |
| COC(=O)c1c2c(c(C)[n+]([O-])c1C)C(=O)C(NCc1ccc(O)cc1)=CC2=O | -97.4% (active) |
| CCCCc1ccc(NC(=O)C(F)(F)F)cc1 | 114% (inactive) |
| O=C(COc1ccc(/C=C2\CSc3ccccc3C2=O)cc1)c1ccc(Cl)cc1 | 107% (inactive) |

| SMILES | growth |
| --- | --- |
| O=C(O)CCN1CCN(c2cccc(Cl)c2)CC1 | 92% (inactive) |
| COc1ccc(C2SC(C)C(=O)N2CCc2cccs2)cc1OC (stereo not given) | 62.8% (inactive) |
| Cc1nc2cc(Nc3nc(N4CCOCC4)nc(N4CCN(C)CC4)n3)ccc2n1Cc1ccccc1 | 100% (inactive) |
| Cc1ccc(C2SCC(=O)N2NC(=O)c2[nH]c3ccc(F)cc3c2-c2ccccc2)cc1 (stereo not given) | 79.7% (inactive) |
| O=C1/C(=C/c2ccc([N+](=O)[O-])cc2)Oc2ccc(O)cc21 | 39.7% (inactive) |
| NC(=O)c1cc(I)ccc1NC(=O)COc1ccccc1 | 78.9% (inactive) |
| CCC(=O)Nc1nnc(Cc2ccc(OC)c(OC)c2)s1 | -69.7% (active) |
| CC(=O)Nc1ccccc1-c1n[nH]c(=O)[nH]c1=O | 93.6% (inactive) |
| Cc1nc(NC(=O)COc2cccc(/C=C3\COc4ccccc4C3=O)c2)sc1C | 55.1% (inactive) |
| COc1cc(-c2nc(SC(C)C)nc(Nc3ccccc3C)c2C#N)cc(OC)c1OC | 110% (inactive) |
| COc1cc(-c2nc(SC(C)C)nc(Nc3cccc(C)c3)c2C#N)cc(OC)c1OC | 107% (inactive) |
| COc1ccccc1-n1c(SCc2cc(OC)c(OC)c(OC)c2)nc2ccc(Cl)cc2c1=O | 63% (inactive) |
| Cn1c2c(cc(S(=O)(=O)c3ccccc3)c1=O)CCc1c-2cnn1-c1cccc(Cl)c1 | 60.9% (inactive) |
| COc1cc(C2=NN(c3ccc(S(N)(=O)=O)cc3)C(c3ccc(Cl)cc3)C2)cc(OC)c1OC (stereo not given) | 42.4% (inactive) |
| C=C(C)COC(=O)c1ccccc1C(=O)OCC1(C)CO1 (stereo not given) | 110% (inactive) |
| CC(C)(C)[Si](C)(C)OC1[C@@H](COC(N)=O)O[C@@H](n2cnc3c(N)ncnc32)[C@H]1O[Si](C)(C)C(C)(C)C (stereo not given in full) | 96.2% (inactive) |
| CC(=O)Nc1ccc(S(=O)(=O)N/N=C\c2ccc(Cl)c(Cl)c2)cc1 | 113% (inactive) |
| O=C1/C(=C/c2ccc(F)cc2)CN(Cc2cn(CCNc3ccnc4cc(Cl)ccc34)nn2)C/C1=C\c1ccc(F)cc1 | 23.3% (inactive) |
| Cc1cc(=O)[nH]n1-c1cc(Cl)ccc1N | 105% (inactive) |
| CC1(C)N=C(N)N=C(N)N1c1cccc(/C=C/C=C/c2cccc([N+](=O)[O-])c2)c1 | 65.3% (inactive) |
